# Data from PubChem BioAssay (Tox21).
# Several values for one entry are separate records, joined by “and”; a condition that tells them apart may be missing. Identical values can stand only once. Results filed as inconclusive are left out. Where a call stands in place of a potency, no number is given. Activity calls are given as the source filed them. Calls come from the whole dose curve.
# Molecular target: 5-hydroxytryptamine receptor 2A (Homo sapiens) (UniProt P28223)
# Experiment: 5-hydroxytryptamine receptor 2A (HTR2A) small molecule agonists, cell-based qHTS assay (AID 1963587); note: nearly all actives have a fitted effect of over 30% in size
# Details: HTR2A-CHO cells, calcium flux fluorescence, agonist mode; series mostly up to 76.8 µM
# Description: National Center for Advancing Translational Sciences [NCATS]
# Division of Preclinical Innovation [DPI]
# U.S. Environmental Protection Agency [EPA]
# National Institutes of Environmental Health Sciences [NIEHS]
# National Toxicology Program [NTP]
# U.S. Food and Drug Administration [FDA]
# The HTR2A receptor is a subtype of the 5-HT2 receptor that belongs to the serotonin receptor family and is a G protein-coupled receptor (GPCR). The HTR2A-CHO cell line stably expressing human 5-hydroxytryptamine receptor 2A (HTR2A) can be used for screening agonists of interactions between 5-HT2 and its ligands. The HTR2A-CHO calcium flux assay is a homogeneous fluorescence-based assay for detecting the intracellular calcium level using FDSS kinetic plate reader system.
# HTR2A-CHO cells were dispensed at 2000 cells/3uL/well in 1536-well black-clear bottom plates using a Multidrop Dispenser. After the assay plates were incubated at a 37 C/5% CO2 incubator for 18 h, 3 uL of Dye Loading Buffer was transferred to the assay plate by a Flying Reagent Dispenser. The assay plates were incubated at 37 C for 1h. For agonist mode, 23 nL of compounds dissolved in DMSO, positive controls or DMSO only was transferred to the assay plate by a pin tool. The fluorescence intensity in the plates was measured using FDSS 7000EX kinetic plate reader for 2 min at 1 sec intervals.
# Potency is the fitted concentration of half-maximal effect.
# Chain of 5-hydroxytryptamine receptor 2A (Homo sapiens) (P28223 whole entry, looked up): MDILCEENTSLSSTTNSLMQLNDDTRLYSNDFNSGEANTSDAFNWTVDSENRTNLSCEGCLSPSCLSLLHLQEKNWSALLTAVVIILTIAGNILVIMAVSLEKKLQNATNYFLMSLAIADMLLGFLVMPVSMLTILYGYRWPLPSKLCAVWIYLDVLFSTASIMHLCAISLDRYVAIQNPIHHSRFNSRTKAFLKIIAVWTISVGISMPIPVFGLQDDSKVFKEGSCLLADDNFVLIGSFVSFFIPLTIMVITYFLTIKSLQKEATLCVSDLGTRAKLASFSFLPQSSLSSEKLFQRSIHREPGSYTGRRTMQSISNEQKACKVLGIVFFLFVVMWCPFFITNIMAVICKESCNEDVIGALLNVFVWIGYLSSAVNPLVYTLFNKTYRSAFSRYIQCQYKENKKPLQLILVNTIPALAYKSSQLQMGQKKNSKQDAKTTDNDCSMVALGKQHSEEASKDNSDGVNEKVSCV
Compound,Potency,activation
CCCCN,inactive,–
CCCCN1C(=O)c2ccccc2C1=O,inactive,–
CCCCCCC#CC(=O)OC,inactive,–
Oc1ccccc1F,inactive,–
CC(CC=O)CCCC(C)(C)O (stereo not given),inactive,–
CC/C=C\CCCCCO,inactive,–
O=C(O)COCCN1CCN(C(c2ccccc2)c2ccc(Cl)cc2)CC1 (stereo not given),inactive,–
CCNCCO,inactive,–
CC[N+](C)(CC)CC,inactive,–
O=Cc1ccccc1S(=O)(=O)O,inactive,–
O=C1CCCN1C1CCCCC1,inactive,–
Cc1c(Cl)cccc1Cl,inactive,–
O=C1CCCCCN1SSN1CCCCCC1=O,inactive,–
CCO[Si](CCC1CCC2OC2C1)(OCC)OCC (stereo not given),inactive,–
CCCc1nc(C)c2c(=O)[nH]c(-c3cc(S(=O)(=O)N4CCN(CC)CC4)ccc3OCC)nn12,inactive,–
Fc1ccc(C(c2ccc(F)cc2)N2CCNCC2)cc1,inactive,–
Nc1cc(Cl)c([N+](=O)[O-])cc1O,inactive,–
Cc1ncc(COP(=O)(O)O)c(C=O)c1O,inactive,–
Cc1c[nH]c(=S)[nH]c1=O,inactive,–
O=C(O)O,–,-3.03% [at 7.02 µM] (inactive)

Compound,Potency,activation
CCOC(=O)/C=C/c1ccccc1,inactive,–
CCCc1c(OCCCOc2ccc(OCC(=O)O)cc2)ccc(C(C)=O)c1O,54.9 µM (active),–
O=[N+]([O-])c1ccc2ncccc2c1,inactive,–
CC(CSC(=O)c1ccccc1)C(=O)N1C[C@@H](Sc2ccccc2)C[C@H]1C(=O)O (stereo not given in full),–,-7.52% [at 15.9 µM] (inactive)
O=C(c1ccccc1)c1cc(Cl)ccc1O,inactive,–
CCCNCCC,inactive,–
NC(=S)NC(N)=S,inactive,–
CO/N=C1\CN(c2nc3c(cc2F)c(=O)c(C(=O)O)cn3C2CC2)CC1CN (stereo not given),inactive,–
O=C(Nc1ccccc1)c1cc(Cl)ccc1O,inactive,–
CCN[C@H]1C[C@H](C)S(=O)(=O)c2sc(S(N)(=O)=O)cc21,inactive,–
C=CCCC(=O)O,inactive,–
SC1CCCC1,inactive,–
Cc1cc2nc3c(=O)[nH]c(=O)nc-3n(C[C@H](O)[C@H](O)[C@H](O)CO)c2cc1C,6.1 µM (active) and 16.1 µM (active) and 11.7 µM (active),–
O=C(O)/C=C(\CC(=O)O)C(=O)O,inactive,–
c1ccc(Sc2ccccc2)cc1,inactive,–
CCOC(=O)COc1ccc2c(c1)CC(NCC(O)c1cccc(Cl)c1)CC2 (stereo not given),31.2 µM (active),–
CCCOc1ccc2nc(NC(=O)OC)[nH]c2c1,inactive,–
CCOC(=O)C1=NN(c2ccccc2)C(=O)C1,inactive,–
CCCCOc1ccc(CC(=O)NO)cc1,inactive,–
COc1ccc(-c2ccc3cc(C(=O)O)ccc3c2)cc1C12CC3CC(CC(C3)C1)C2,inactive,–
